Experimental data from PubChem BioAssay AID1159580 (chemical genetic matrix, 2015).
Hit rate of the full screen: of about 5,500 compounds, about 2,000 (36%) were called active. About 18% were inconclusive and are not listed. Rule as the data show it: active = normalized growth mostly below about 0.91 (no sharp cut-off); inconclusive = no clear call, values can overlap the other calls; inactive = mostly above about 0.92. The list shows a part of the results.

Experiment: chemical genetic growth profiling, strain panel (AID 1159580);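 also: tested at 20 µM; growth read once vehicle control cultures reached saturation at 30 °C; 1 = growth at the plate median or of vehicle wells; lower values mean less growth of the strain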
Conditions: S. cerevisiae deletion strains, growth OD

Measured: normalized growth

Nc1ncnc2c1ncn2[C@@H]1O[C@H](CO)[C@H](O)C1O (some centres undefined)
inactive: locus YAL040C, strain CLN3, stronger effect = lower value 0.999 | locus YCL061C, strain MRC1 (second series), stronger effect = lower value 0.998 | locus YDR363W, strain ESC2, stronger effect = lower value 1.01 | locus YER002W, strain NOP16, stronger effect = lower value 1.01 | locus YNL153C, strain GIM3, stronger effect = lower value 1.04 | locus YNL175C, strain NOP13, stronger effect = lower value 1.02 | locus YNL197C, strain WHI3, stronger effect = lower value 1.02 | locus YNL224C, strain SQS1, stronger effect = lower value 1.02 | locus YOR083W, strain WHI5 (second series), stronger effect = lower value 1.07
